± gives the standard deviation of the averaged measurements.
What was measured:
Details in all cases: concentration: 10 µM; 24 h
HCC1569 [1] = experiment: cell number relative to DMSO (% of DMSO); higher = more cells (less growth inhibition / toxicity)
Method in brief: (§1)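 Treatment: HCC1569 and TDF cells, 800 per well in 384-well plates with RPMI and 10% FBS, were given compounds at 10 µM for 24 h at 37 °C, in triplicate. Readout: after 3.7% formaldehyde fixation, cells were stained with a rabbit anti-H1.0 antibody, an AlexaFluor 647 secondary and DAPI. Reported values are H1.0 nuclear intensity or cell number as percent of the plate control, taken as the median of replicates, with positional smoothing for HCC1569.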

TDF [2] = experiment: as above
Method in brief: as §1

TDF [3] = experiment: H1.0 immunofluorescence intensity relative to DMSO (% of DMSO); higher = stronger H1.0 induction, active = 120 or more
Method in brief: as §1

HCC1569 [4] = experiment: H1.0 immunofluorescence intensity relative to DMSO (% of DMSO); higher = stronger H1.0 induction, active = 140 or more
Method in brief: as §1
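For H1.0 immunofluorescence intensity relative to DMSO in this document: TDF is a line of transformed human dermal fibroblasts of mesenchymal origin.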
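For cell number relative to DMSO in this document: TDF denotes transformed human dermal fibroblasts of mesenchymal origin.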

Compound	cell number (HCC1569 [1])	cell number (TDF [2])	H1.0 immunofluorescence intensity (TDF [3])	H1.0 immunofluorescence intensity (HCC1569 [4])
CC(C)Oc1cccnc1N(C)C1CCN(Cc2ccccc2)CC1.O=C(O)C=CC(=O)O	103	106	99 (inactive)	112 (inactive)
CC(N)C(=O)OC(C)(C)Cc1ccc(Cl)cc1.Cl (stereo not drawn) [Alaproclate hydrochloride]	102	111	88.2 (inactive)	88.6 (inactive)
Cl.OCC1C(O)C(O)C2C(O)CCN12 (stereo not drawn)	101	111	97 (inactive)	97.5 (inactive)
CC1OC(C[N+](C)(C)C)CS1.[I-] (stereo not drawn) [OXA-22 iodide]	99.8	116	97.2 (inactive)	95.2 (inactive)
CN1CCc2cc3c(cc2C1C1OC(=O)c2c1ccc1c2OCO1)OCO3 (single isomer, unassigned; (+)) [(+)-Bicuculline]	92.1 ± 16	89.1 ± 15	98.9 (inactive)	92.6 (inactive)
COc1ccc(C(=O)c2c(C)n(CCN3CCOCC3)c3cc(I)ccc23)cc1	85.1	82.3	108 (inactive)	128 (inactive)
CCC1C2CC3C4N(C)c5ccccc5C45CC(C2C5O)N3C1O (stereo not drawn) [Ajmaline]	101	86.8	96.9 (inactive)	93.1 (inactive)
Nc1ncnc2c1ncn2C1OC(COP(=O)(O)CP(=O)(O)OP(=O)([O-])[O-])C(O)C1O.[Li+].[Li+] (stereo not drawn) [alpha,beta-Methylene adenosine 5'-triphosphate dilithium]	102	109	87.9 (inactive)	96.4 (inactive)
Cc1ncc(CNC(=O)N(CCCl)N=O)c(N)n1.Cl [Nimustine hydrochloride]	97.8	64.7	104 (inactive)	94.4 (inactive)
CCCCCC=CCC=CCC=CCC=CCCCC(=O)NCC(=O)O [N-arachidonylglycine]	101	99.4	98.2 (inactive)	99.6 (inactive)
CCCN(CCC)C1Cc2cc(OC)c(OC)cc2C1.O=C(O)C=CC(=O)O	103	107	97.7 (inactive)	102 (inactive)
Cl.NNC(N)=O [Semicarbazide hydrochloride]	102	111	89 (inactive)	108 (inactive)
CC(=O)OC1C(=O)C2(C)C(O)CC3OCC3(OC(C)=O)C2C(OC(=O)c2ccccc2)C2(O)CC(O)C(C)=C1C2(C)C (stereo not drawn) [Baccatin III]	105	112	111 (inactive)	105 (inactive)
CC12CCC3C(CCC4=C(O)C(=O)CCC43C)C1CCC2=O (stereo not drawn) [4-Androsten-4-ol-3,17-dione]	102	96.7	93.4 (inactive)	89.7 (inactive)
Clc1cnc(Oc2ccc(Oc3ncc(Cl)cc3Cl)cc2)c(Cl)c1	100	109	97.1 (inactive)	99.2 (inactive)
CN1C(=O)CCS(=O)(=O)C1c1ccc(Cl)cc1 (stereo not drawn) [Chlormezanone]	101	108	85.9 (inactive)	95.3 (inactive)
CC(=O)NCCc1c[nH]c2ccccc12 [N-Acetyltryptamine]	101	97.5	104 (inactive)	94.1 (inactive)
CC1=C2C(=O)C3C(CC=C4CC(O)CCC43C)C2CCC12OC1CC(C)CNC1C2C (stereo not drawn) [Jervine]	97.9	104	94.3 (inactive)	92 (inactive)
CC1CCC2C(C)C3CCC4(O)C(CC5C4CC(=O)C4CC(=O)CCC45C)C3CN2C1 (stereo not drawn) [Sevedindione]	99.8	110	91.7 (inactive)	85 (inactive)
CCN1CC2(COC)CCC(OC)C34C5CC6(O)C(OC)CC(OC(C)=O)(C5C6C(=O)c5ccc(OC)cc5)C(C(OC)C23)C14 (stereo not drawn) [Bulleyaconotine A]	99	103	103 (inactive)	88.8 (inactive)
COc1ccc(OC)c(C(O)C(C)N)c1.Cl (stereo not drawn) [Methoxamine hydrochloride]	101	106	95.2 (inactive)	94.3 (inactive)
CC(C)=CCCC1(C)C=Cc2c(O)c3c(c(CC=C(C)C)c2O1)OC12C(=CC4CC1C(C)(C)OC2(CC=C(C)C(=O)O)C4=O)C3=O (stereo not drawn) [Gambogic acid]	14.1	10.6	148 (active)	58.8 (inactive)
CCCCCC=CCC=CCC=CCCCCCCC(=O)NCCO [Anandamide (20:3,n-6)]	101	97.4	102 (inactive)	103 (inactive)
O=c1[nH]c2ccccc2n1C1CCN(CCCC(c2ccc(F)cc2)c2ccc(F)cc2)CC1 [Pimozide]	81.2 ± 11	90.7 ± 1.7	107 (inactive)	144 (active)
COc1cc2c(cc1OC)[C@H]1CC(=O)[C@H](CC(C)C)CN1CC2	106	102	88 (inactive)	96.4 (inactive)
Cc1c(C(C)C2NCC(C)CC2O)ccc2c1CC1C2CC=C2CC(O)CCC21C (stereo not drawn) [Veratramine]	96.7	88.6	104 (inactive)	90.2 (inactive)
C[N+](C)(C)CC#CCOC(=O)Nc1cccc(Cl)c1.[Cl-]	103	99.2	94.4 (inactive)	87.7 (inactive)

— the supplement of paper PMC7156485
